High-throughput results from PubChem.
Mm-Cpn inhibitor = inhibitors of Methanococcus maripaludis chaperonin TRiC (MmCpn); purified Mm-Cpn ATPase, ADP Transcreener TR-FRET; Potency, µM (series often up to 76.9 µM), for the others: top-dose activity, negative = inhibition, actives largely listed as inhibitors; 330,000 compounds, 0.031% hits; note: % is set by controls: 0 for no effect and ±100 for the full control effect; nearly all actives have a fitted effect of over 80% in size
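TR-FRET (320 nm excitation; 590 and 665 nm emission) reports ADP made from 10 uM ATP by 25 nM enzyme; compounds were preincubated 10 min, reaction run 30 min, both at 37°C.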
ClpP mod = qHTS Assay for Activators of ClpP. ATP-dependent Clp protease proteolytic subunit (Bacillus subtilis (strain 168)), P80244. purified B. subtilis ClpP, FRET peptide cleavage, 20 min. Potency, µM (titrated, usually from 57.5 µM), without a hit: top-dose activity change, negative = active. 340,000 compounds, 1.9% hits. AID 651965, 2013; active = well fitted falling curve with a large enough effect; inconclusive = small, poorly fitted or top-dose-only effect; inactive = no such curve, though single readings can be large or run the other way; note: the source files actives as falling curves though it sought activators and does not explain the sign; nearly all actives have a fitted effect of over 65% in size
Target sequence (P80244 whole entry, looked up): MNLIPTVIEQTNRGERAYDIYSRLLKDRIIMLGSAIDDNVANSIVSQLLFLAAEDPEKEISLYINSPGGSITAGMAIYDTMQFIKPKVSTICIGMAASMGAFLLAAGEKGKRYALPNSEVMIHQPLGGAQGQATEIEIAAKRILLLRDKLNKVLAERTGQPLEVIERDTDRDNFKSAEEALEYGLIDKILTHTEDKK
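FRET quenching reversal measured ClpP activation: 10 microg/mL B. subtilis ClpP at pH 8 with the FRET-FV decapeptide, read at 430 nm after 320 nm excitation. The 20-min minus 0-min signal was scaled between DMSO/no-enzyme wells and ADEP (5.8 microM final).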
FUS suppressor = rescues growth of FUS-expressing yeast | 390,000 compounds, 0.24% hits | AID 1347120 | Potency, µM (series often up to 76.6 µM), hits mostly activators | S. cerevisiae FUS-expressing, growth rescue, OD600, 24 h;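 note: plate controls were DMSO vehicle for no effect and reference control for full effect; nearly all actives have a fitted effect of over 55% in size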
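Restored growth of FUS-toxic S. cerevisiae, read as 600 nm absorbance after 24 h at 30C in galactose medium (starting OD 0.005). Controls CP55940 and DMSO.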
aSyn rescue = alpha-synuclein toxicity inhibition in yeast; 370,000 compounds, 0.14% hits; Potency, µM (top dose mostly 46.1 µM), for inactives: at the highest dose growth rescue (activation), actives largely listed as activators; AID 652106; Yeast expressing alpha-synuclein, growth rescue, BacTiter-Glo, 24 h; note: % of control where 0% means no effect; nearly all actives have a fitted effect of over 65% in size
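Galactose-induced alpha-syn yeast (OD600=0.02, raffinose-pregrown) + pinned cpd, 24 hr, 30 deg C; growth by BacTiter-Glo luminescence. Growth restoration scores as activation.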
Abeta yeast res = restores growth of yeast expressing A-beta42 peptide; Potency, µM (doses to about 46.1 µM), actives largely listed as activators; AID 1347071; 410,000 compounds, 0.063% hits; yeast expressing A-beta42, growth rescue, OD600, 48 h; response scale: 0% DMSO, 100% iron-clioquinol control; note: nearly all actives have a fitted effect of over 55% in size
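Yeast A-beta toxicity model in growth medium with pinned compounds, 48 h at 30 C; growth read as absorbance at 600 nm. Normalized to FeCl3/clioquinol equimolar mix (positive) and DMSO (negative).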
TDP-43 yeast inh = TDP-43 toxicity inhibition in yeast; TDP-43 expressing yeast growth rescue, BacTiter-Glo, 24 h; Potency, µM (series often up to 46.1 µM), for the others: at the highest dose growth rescue (activation), hits mostly activators; 410,000 compounds, 1.8% hits; AID 652104; note: % of control where 0% means no effect; nearly all actives have a fitted effect of over 50% in size
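In this qHTS, compounds that restore growth of yeast expressing TDP-43 appear as activators. Cells (OD600=0.02, galactose medium, raffinose-pregrown) are incubated with compound 24 hr at 30 deg C and growth is quantified by BacTiter-Glo.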
* marks the source's active call; other numbers are inactive results; [ ] = dose if it differs, or a comment. The list is not random: actives were taken first. Their share in the collection is about 3.6%. Unless noted, calls come from the whole dose curve; as a rule, active = well fitted curve in the direction sought with a large enough effect; inconclusive = small, poorly fitted or top-dose-only effect, or another doubt; inactive = no such curve, though single readings can be large; an effect the other way counts as inactive or inconclusive. Potency is the fitted concentration of half-maximal effect.

C=C(C)Cn1c(SCC(=O)NN=Cc2c(O)ccc3ccccc23)nnc1-c1ccc(Br)cc1 was read as FUS suppressor inactive.
Screening Cc1ccccc1CC1C(=O)Nc2ccc(Br)cc21 (stereo not given) returned ClpP mod 5%, FUS suppressor inactive, Abeta yeast res inconclusive and TDP-43 yeast inh 13µM*.
`CC(=O)Nc1ccc(/C=N\NC(=O)c2cccc(S(=O)(=O)N(C)C)c2)cc1` gave FUS suppressor inactive.
Screening C=CCn1c(O)c(N=NC(=O)OCC)c2ccccc21 returned Mm-Cpn inhibitor -2%, ClpP mod -2%, FUS suppressor inactive, aSyn rescue -11%, Abeta yeast res inactive and TDP-43 yeast inh -5%.
For Oc1ccc(N=Nc2ccc3c(c2)OCCO3)c2ncccc12 the results were Mm-Cpn inhibitor 0%, ClpP mod 1%, FUS suppressor inactive, aSyn rescue inconclusive, Abeta yeast res inconclusive and TDP-43 yeast inh 22µM*.
`CN(CCC#N)c1ccc(/C=C/c2ccnc3ccccc23)cc1` gave ClpP mod 0% and aSyn rescue -15%.
`CCCn1c(C)cc(C(=O)COc2ccc(C)nc2[N+](=O)[O-])c1C` gave Mm-Cpn inhibitor 1%, ClpP mod 1%, FUS suppressor inactive, aSyn rescue 10%, Abeta yeast res inactive and TDP-43 yeast inh 15%.
Screening Nn1c(C2CCC2)nc2ccccc2c1=O returned Mm-Cpn inhibitor -1%, FUS suppressor inactive, aSyn rescue -2%, Abeta yeast res inactive and TDP-43 yeast inh -11%.
For CCOC(=O)CC(=O)CSc1nc2c(cc1C#N)CCCCCC2 the results were Mm-Cpn inhibitor -6%, ClpP mod 85%, FUS suppressor 11µM*, aSyn rescue -3%, Abeta yeast res inactive and TDP-43 yeast inh 18%.
O=C1CC(Sc2nnc(-c3ccccc3O)o2)C(=O)N1c1ccccc1 (stereo not given) was read as Mm-Cpn inhibitor -8%, ClpP mod 46%, FUS suppressor inconclusive, aSyn rescue inconclusive, Abeta yeast res inactive and TDP-43 yeast inh inconclusive.
`Cc1ccccc1C(=O)NCC(c1ccco1)N1CCc2ccccc2C1` (stereo not given) gave Mm-Cpn inhibitor 40µM*, ClpP mod 2%, FUS suppressor inactive, aSyn rescue -3%, Abeta yeast res inactive and TDP-43 yeast inh 5%.
O=[N+]([O-])c1cc(C=Nc2ccc3ccccc3c2)ccc1Br was read as Mm-Cpn inhibitor 1%, ClpP mod 28µM*, aSyn rescue 8%, Abeta yeast res inactive and TDP-43 yeast inh 5%.
Screening CC1(C)O[C@H]2[C@@H](O1)[C@@H](C(=O)Nc1ccccc1O)O[C@@H]1OC(C)(C)O[C@@H]12 returned ClpP mod -2%, FUS suppressor inactive, Abeta yeast res inactive and TDP-43 yeast inh 18%[9.22 µM].
Screening CNC(=S)N1N=C(c2ccc(OC)cc2)CC1c1ccccc1Cl (stereo not given) returned Mm-Cpn inhibitor inconclusive, ClpP mod 0%, FUS suppressor inactive, aSyn rescue -14%, Abeta yeast res inactive and TDP-43 yeast inh 3.2µM*.
For COc1cc2c(NC3CCN(C(C)C)CC3)nc(N3CCCN(C)CC3)nc2cc1OCCCN1CCCC1 the results were ClpP mod 4% and aSyn rescue inconclusive.
For O=C([C@@H]1CC=C[C@@H]2CCN(C3CC3)C(=O)[C@@H]21)N1CCOCC1 the results were ClpP mod 0%.
Cc1cc(C)cc(NC(=O)c2ccc3oc(=O)c(S(=O)(=O)c4ccc(F)cc4)cc3c2)c1 was read as ClpP mod -3%, FUS suppressor inactive, Abeta yeast res inactive and TDP-43 yeast inh -2%.
COc1ccc(OC)c(CNC(=O)c2ccc3nc(C(C)C)oc3c2)c1 was read as ClpP mod 32µM*, FUS suppressor inconclusive, Abeta yeast res inactive and TDP-43 yeast inh 13%.
For CCc1ccccc1NC(=O)c1sc2nc(C)cc(C)c2c1N the results were Mm-Cpn inhibitor 1%, ClpP mod 32µM*, FUS suppressor inactive, aSyn rescue 0%, Abeta yeast res inactive and TDP-43 yeast inh 18µM*.
Screening S=C(Nc1ccccc1)Nc1ccc(Br)cc1 returned Mm-Cpn inhibitor -1%, ClpP mod -2%, FUS suppressor inactive, aSyn rescue -27%, Abeta yeast res inconclusive and TDP-43 yeast inh inconclusive.
`COc1ccc2nc3oc(C(=O)N4CCC(C(N)=O)CC4)cc3cc2c1` gave Mm-Cpn inhibitor -5%, ClpP mod 28µM*, FUS suppressor inactive, aSyn rescue 0%, Abeta yeast res inactive and TDP-43 yeast inh 6%.
For COc1ccc(CNC(=O)CCCN2C(=O)CSc3c2c(C)nn3-c2ccccc2)cc1 the results were ClpP mod 0%, FUS suppressor inactive, Abeta yeast res inactive and TDP-43 yeast inh 22µM*.
Screening COc1ccc(NC(=S)N2CCC3CC2c2c(Cl)cccc23)c(OC)c1 (stereo not given) returned ClpP mod 0%, FUS suppressor inactive, aSyn rescue 2%, Abeta yeast res inactive and TDP-43 yeast inh 14µM*.
Screening Cc1nc(C)c(-c2ccc(SCc3ccccc3C)nn2)s1 returned Mm-Cpn inhibitor -4%, ClpP mod 2%, FUS suppressor inactive, aSyn rescue 1%, Abeta yeast res inactive and TDP-43 yeast inh 16µM*.
Screening COc1ccc2[nH]c(=O)c(CN(C(C)=O)c3cccc(C)c3)cc2c1 returned Mm-Cpn inhibitor 0%, ClpP mod 35µM*, FUS suppressor inactive, aSyn rescue -4%, Abeta yeast res inactive and TDP-43 yeast inh 16%.
